Laboratory results published in PubChem BioAssay.
Unmarked numbers belong to inactive results. For some of these results: Results with a measured potency or affinity are listed apart. Calls of active or inactive are those of the source. Unless noted, the rule behind the calls is not given here.

Experiments:
[1] = antimalarial activity against Dd2 strain (AID 2302;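 active = growth inhibition above 50% at the single 2 µM test dose, taken to imply half-maximal potency below 2 µM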;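 note: 0% = DMSO untreated growth and 100% = chloroquine plus artemisinin killed control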); conditions: P. falciparum Dd2 in RBCs, LDH growth readout, 72 h; at 2 µM; stronger effect = higher value
[2] = HepG2 cytotoxicity, primary screen, cytotoxicity control for P. falciparum antimalarial project, cell-based, ATP luminescence (AID 2303;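 active = inhibition above 50%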;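 note: 0% = DMSO wells and 100% = digitonin-killed cells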); conditions: HepG2 viability, 24-48 h, at 10 µM, stronger effect = higher value
[3] = target: L-lactate dehydrogenase (Plasmodium falciparum (isolate CDC / Honduras)) (UniProt Q27743); assay: PfLDH activity inhibition – cell lysate, 3D7 strain, counter-screen for P. falciparum growth inhibition project (AID 2304);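 note: 0% = vehicle and 100% = reference inhibitor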; conditions: P. falciparum 3D7 crude extract, LDH APAD/NBT absorbance; at 2 µM; stronger effect = higher value
[4] = inhibition of 3D7 malaria parasite growth – strain 3D7 (AID 2306);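 note: 0% = DMSO wells and 100% = chloroquine plus artemisinin control wells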; conditions: P. falciparum 3D7 erythrocytic growth, LDH absorbance, 72 h; at 2 µM; stronger effect = higher value
[5] = target: Calcium-dependent protein kinase 1 (Plasmodium falciparum (isolate 3D7)) (UniProt P62344); assay: PfCDPK1 kinase inhibitors, biochemical, TCAMS library (AID 1159585; cut-off not given, nearly all actives have IC50 up to about 0.98 µM;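 note: inhibitors leave more ATP so luminescence rises with inhibition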); conditions: recombinant PfCDPK1, Kinase-Glo ATP depletion luminescence
[6] = target: Plasmodium falciparum protein kinase 6 (PK6, PF3D7_1337100) (UniProt Q8IDW1); assay: PfPK6 kinase inhibitors, biochemical, TCAMS library (AID 1159586); conditions: recombinant PfPK6, Kinase-Glo ATP depletion luminescence
[7] = target: Protein kinase 7 (PK7), Plasmodium falciparum 3D7 (PF3D7_0213400) (UniProt Q7YTF7); assay: inhibition of Plasmodium PK7 catalytic activity – biochemical, TCAMS antimalarial set, Kinase-Glo luminescence (AID 1159587); conditions: recombinant PfPK7, Kinase-Glo ATP depletion luminescence
[8] = target: Calcium-dependent protein kinase 4 (Plasmodium falciparum (isolate 3D7)) (UniProt Q8IBS5); assay: PfCDPK4 kinase inhibitors, biochemical, TCAMS library (AID 1159588; cut-off not given, nearly all actives have IC50 up to about 0.91 µM); conditions: recombinant PfCDPK4, Kinase-Glo ATP depletion luminescence
Calcium-dependent protein kinase 4 (Plasmodium falciparum (isolate 3D7)), sequence (Q8IBS5 whole entry, looked up): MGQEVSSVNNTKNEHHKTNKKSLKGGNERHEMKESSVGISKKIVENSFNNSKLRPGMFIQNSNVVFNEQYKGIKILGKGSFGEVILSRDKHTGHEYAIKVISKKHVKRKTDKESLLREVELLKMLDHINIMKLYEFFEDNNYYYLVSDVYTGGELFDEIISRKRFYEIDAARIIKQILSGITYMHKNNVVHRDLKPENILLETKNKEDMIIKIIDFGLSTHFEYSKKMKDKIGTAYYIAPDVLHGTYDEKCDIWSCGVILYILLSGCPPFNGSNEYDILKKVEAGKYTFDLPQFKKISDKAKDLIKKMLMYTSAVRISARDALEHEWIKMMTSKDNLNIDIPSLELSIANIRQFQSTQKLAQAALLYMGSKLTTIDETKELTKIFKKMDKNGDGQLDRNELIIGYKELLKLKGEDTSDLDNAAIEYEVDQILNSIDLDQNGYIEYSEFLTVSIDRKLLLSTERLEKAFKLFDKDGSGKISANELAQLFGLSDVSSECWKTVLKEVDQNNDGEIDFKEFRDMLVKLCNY

Plasmodium falciparum protein kinase 6 (PK6, PF3D7_1337100), sequence (Q8IDW1 1-305): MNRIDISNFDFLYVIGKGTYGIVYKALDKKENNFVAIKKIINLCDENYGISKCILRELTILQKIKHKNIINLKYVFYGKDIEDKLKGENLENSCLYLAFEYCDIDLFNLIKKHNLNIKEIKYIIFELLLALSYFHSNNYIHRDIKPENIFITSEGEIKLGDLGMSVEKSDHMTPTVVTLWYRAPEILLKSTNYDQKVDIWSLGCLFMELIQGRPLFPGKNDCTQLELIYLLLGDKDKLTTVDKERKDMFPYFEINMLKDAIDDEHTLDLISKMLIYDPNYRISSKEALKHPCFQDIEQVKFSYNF
Protein kinase 7 (PK7), Plasmodium falciparum 3D7 (PF3D7_0213400), sequence (Q7YTF7 1-343): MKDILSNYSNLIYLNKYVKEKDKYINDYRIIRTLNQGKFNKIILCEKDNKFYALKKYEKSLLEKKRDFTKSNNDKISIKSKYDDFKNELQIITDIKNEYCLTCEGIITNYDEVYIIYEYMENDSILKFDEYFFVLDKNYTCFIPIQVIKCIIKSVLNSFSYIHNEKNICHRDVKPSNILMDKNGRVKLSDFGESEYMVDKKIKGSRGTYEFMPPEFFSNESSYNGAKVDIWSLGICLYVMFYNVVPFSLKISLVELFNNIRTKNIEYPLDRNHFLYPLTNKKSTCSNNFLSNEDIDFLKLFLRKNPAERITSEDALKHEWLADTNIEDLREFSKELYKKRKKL
L-lactate dehydrogenase (Plasmodium falciparum (isolate CDC / Honduras)), sequence (Q27743 whole entry, looked up): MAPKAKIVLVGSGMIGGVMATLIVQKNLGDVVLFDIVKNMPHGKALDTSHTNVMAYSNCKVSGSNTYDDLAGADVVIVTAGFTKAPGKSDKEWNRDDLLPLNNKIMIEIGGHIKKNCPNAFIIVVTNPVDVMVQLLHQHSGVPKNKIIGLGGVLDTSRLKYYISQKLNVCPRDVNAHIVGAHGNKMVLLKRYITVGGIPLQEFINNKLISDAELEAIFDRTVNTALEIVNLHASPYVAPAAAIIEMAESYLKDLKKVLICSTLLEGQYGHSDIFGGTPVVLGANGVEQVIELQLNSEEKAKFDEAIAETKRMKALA
Calcium-dependent protein kinase 1 (Plasmodium falciparum (isolate 3D7)), sequence (P62344 whole entry, looked up): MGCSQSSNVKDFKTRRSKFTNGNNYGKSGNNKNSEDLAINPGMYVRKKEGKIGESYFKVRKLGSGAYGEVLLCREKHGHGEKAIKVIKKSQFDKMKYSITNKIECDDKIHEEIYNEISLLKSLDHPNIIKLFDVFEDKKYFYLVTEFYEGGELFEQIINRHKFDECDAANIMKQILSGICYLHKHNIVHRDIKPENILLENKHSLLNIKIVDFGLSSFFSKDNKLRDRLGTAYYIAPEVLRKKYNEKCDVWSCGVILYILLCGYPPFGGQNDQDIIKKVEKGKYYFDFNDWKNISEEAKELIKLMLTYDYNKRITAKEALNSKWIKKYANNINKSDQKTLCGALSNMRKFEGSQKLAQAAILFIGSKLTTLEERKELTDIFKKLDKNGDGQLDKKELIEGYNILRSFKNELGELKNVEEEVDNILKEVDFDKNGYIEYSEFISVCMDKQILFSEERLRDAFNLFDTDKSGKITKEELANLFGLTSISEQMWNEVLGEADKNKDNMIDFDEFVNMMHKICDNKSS

Compound	growth inhibition [1]	inhibition [2]	inhibition [3] [%]	growth inhibition [4]	outcome [5]	outcome [6]	outcome [7]	outcome [8]
Cc1c[nH]c2ccc(/C=C/C(=O)NC3CCC(CCN4CCc5ccc(C#N)cc5CC4)CC3)cc12 (stereo not drawn)	91% (active)	9%	0	101% (active)	inactive	inactive	inactive	inactive
Cc1cccc(Nc2c(-c3cc(Br)ccc3O)nc3ncccn23)c1	98% (active)	-2%	1	100% (active)	inactive	inactive	inactive	inactive
CS(=O)(=O)NCCCNCc1cccc(-c2csc(-c3nc4ccccc4[nH]3)c2)c1	9%	23%	8	95% (active)	inactive	inactive	inactive	inactive
COc1ccc(CNCc2ccc(-c3cccc(-c4nc5c(C)cccc5[nH]4)c3)cc2)cc1	101% (active)	69% (active)	-7	102% (active)	inactive	inactive	inactive	inactive
O=C(/C=C/c1ccc(Cl)cc1Cl)NCCCCCN1CCC(c2c[nH]c3ccccc23)CC1	9%	95% (active)	1	99% (active)	inactive	inactive	inactive	inactive
CCCCCCCCc1[nH]c(C)c(Br)c(=O)c1Br	95% (active)	2%	2	96% (active)	inactive	inactive	inactive	inactive
CCCNC(=O)c1cncc(-c2ccc(CNC3Cc4ccccc4C3)cc2)c1	21%	9%	-8	97% (active)	inactive	inactive	inactive	inactive
Cc1nc2ccc3ccc(CNc4ccc(C(=O)CC(CCC(=O)O)C(=O)O)cc4)cc3c2c(=O)[nH]1 (stereo not drawn)	96% (active)	51% (active)	-1	95% (active)	inactive	inactive	inactive	inactive
CCc1ccc(CN2CCC(NC(=O)c3cc(-c4ccc(N(C)C)cc4)cs3)C2)cc1 (stereo not drawn)	7%	29%	3	90% (active)	inactive	inactive	inactive	inactive
COc1cccc(COCC(O)CN(CCc2ccccn2)C(=O)c2ccccc2F)c1 (stereo not drawn)	30%	61% (active)	-1	97% (active)	inactive	inactive	inactive	inactive
N#Cc1cc(C(=O)c2cc(Br)ccc2O)cn(-c2cc(Cl)cc(Cl)c2)c1=O	35%	42%	-5	98% (active)	inactive	inactive	inactive	inactive
COc1ccc(S(=O)(=O)NC2CCN(CCCOc3ccnc4cc(Cl)ccc34)C2)cc1OC (stereo not drawn)	56% (active)	8%	1	91% (active)	inactive	inactive	inactive	inactive
COC1(C)Oc2ccc3cccc([N+](=O)[O-])c3c2C1=O (stereo not drawn)	-4%	3%	-2	98% (active)	inactive	inactive	inactive	inactive
Cc1nc2c(c(O)c1Cl)-c1ccc(Oc3cccc(C(F)(F)F)c3)cc1C2=O	95% (active)	25%	-6	94% (active)	inactive	inactive	inactive	inactive
O=C(Nc1ccc(-c2nc3ccccc3[nH]2)cc1)c1ccc(S(=O)(=O)N2CCc3ccccc32)cc1	34%	32%	3	102% (active)	inactive	inactive	inactive	inactive
COc1ccc(CNC2CCN(C)CC2)cc1-c1ccc(S(=O)(=O)NCc2ccccc2)c(F)c1	97% (active)	53% (active)	4	101% (active)	inactive	inactive	inactive	inactive
CC(C)c1cc2c(ccc3nc(N)nc(N)c32)o1	37%	66% (active)	3	99% (active)	inactive	inactive	inactive	inactive
OC(c1cc(C(F)(F)F)nc2c(F)cccc12)C1CCCCN1 (stereo not drawn)	74% (active)	-4%	-2	98% (active)	inactive	inactive	inactive	inactive
Oc1cccc(CCNCCCCCCNCCc2ccc(Cl)cc2)c1	-3%	23%	-1	96% (active)	inactive	inactive	inactive	inactive
O=S(=O)(Nc1ccc(CCN2CCCCC2CCN2CCCC2)cc1)c1ccc(-c2ccccc2)cc1 (stereo not drawn)	18%	18%	-1	98% (active)	inactive	inactive	inactive	inactive
CCCCCCN1CCN(Cc2cccc(NC(=O)c3ccc(Cl)c(Cl)c3)c2)CC1	51% (active)	31%	-4	85% (active)	inactive	inactive	inactive	inactive

Compound	growth inhibition [1]	inhibition [2]	inhibition [3] [%]	growth inhibition [4]	outcome [5]	outcome [6]	outcome [7]	outcome [8]
CC1CCc2c(C(=O)N3CCc4ccccc4C3)csc2C1 (stereo not drawn)	75% (active)	9%	-3	99% (active)	inactive	inactive	inactive	inactive
Cc1cc(NN=Cc2ccc([N+](=O)[O-])cc2)c2ccc(F)cc2n1	22%	-3%	0	101% (active)	inactive	inactive	inactive	inactive
NCCCNc1nccc(N2CCc3ncnc(Nc4ccc(OCc5cccc(F)c5)c(Cl)c4)c3C2)n1	93% (active)	18%	0	98% (active)	inactive	inactive	inactive	inactive
Cc1cc(NN=Cc2ccccc2[N+](=O)[O-])c2ccc(F)cc2n1	100% (active)	32%	-4	101% (active)	inactive	inactive	inactive	inactive
Cn1cc(C(=O)Nc2cccc(-c3cccc(-c4nc5ccccc5[nH]4)c3)c2)n(C)c1=O	60% (active)	0%	-6	99% (active)	inactive	inactive	inactive	inactive
Cn1cncc1C(=O)Nc1ccc(-c2cccc(-c3nc4ccc(C(F)(F)F)cc4[nH]3)c2)cc1	3%	34%	4	100% (active)	inactive	inactive	inactive	inactive
Cn1cncc1C(=O)Nc1cccc(-c2ccc(-c3nc4ccccc4[nH]3)s2)c1	25%	-3%	-3	102% (active)	inactive	inactive	inactive	inactive
O=C(N[C@@H](CC1CCCCC1)C(=O)NC1CCCc2ccccc21)c1ccc(O)c(-c2cccc(C(F)(F)F)c2)c1 (stereo partly drawn)	99% (active)	-4%	5	100% (active)	inactive	inactive	inactive	inactive
O=C(Nc1cccnc1)c1ccc(-c2cc3ccncc3cc2OC2CCNCC2)s1	12%	-5%	1	97% (active)	inactive	inactive	inactive	inactive
Cn1nccc1C(=O)NCCNCc1ccc(-c2cccc(-c3nc4ccccc4[nH]3)c2)cc1	87% (active)	35%	2	101% (active)	inactive	inactive	inactive	inactive
COC(=O)c1ccc(CCC(C)NCC(O)c2cccc(C(F)(F)F)c2)cc1 (stereo not drawn)	99% (active)	16%	-7	99% (active)	inactive	inactive	inactive	inactive
c1ccc2sc(Sc3ncnc4sccc34)nc2c1	100% (active)	7%	2	100% (active)	inactive	inactive	inactive	inactive
CCc1ccccc1N=C1c2c(cccc2[N+](=O)[O-])C(=O)C1C(C)=O (stereo not drawn)	96% (active)	-6%	4	99% (active)	inactive	inactive	inactive	inactive
Cc1nnnn1-c1ccc(C(=O)N2CCC3(CC2)CN(Cc2ccc(Cl)c(Cl)c2)C(=O)O3)cc1	99% (active)	2%	2	101% (active)	inactive	inactive	inactive	inactive
CC(C)c1ccc(C2CCN(CCCCNC(=O)c3ccc(NC(=O)c4ccc(C(F)(F)F)cc4)cc3)CC2)c(O)c1	100% (active)	47%	7	99% (active)	inactive	inactive	inactive	inactive
Cc1cc(N(C)C2CCN(C)C2)nc(Nc2ccccc2Cl)n1 (stereo not drawn)	84% (active)	1%	-1	100% (active)	inactive	inactive	inactive	inactive
CC(C)c1ccc(NC(=O)NCCCC2CCCN(CCCCCNC(=O)/C=C/c3ccc(Cl)c(Cl)c3)C2)cc1 (stereo not drawn)	42%	25%	-2	90% (active)	inactive	inactive	inactive	inactive
O=C(/C=C/c1ccc(Cl)c(Cl)c1)NCCCCCN1CCCC(C(=O)Nc2ccc(Cl)c(Cl)c2)C1 (stereo not drawn)	11%	53% (active)	-1	100% (active)	inactive	inactive	inactive	inactive
CCCc1cccc(OC)c1OCCCON1C(N)=NC(N)=NC1(C)C	97% (active)	65% (active)	5	94% (active)	inactive	inactive	inactive	inactive
COc1cccc(NC(=O)NC2CCN(c3ccnc(Nc4cc(OC)c(OC)c(OC)c4)n3)C2)c1 (stereo not drawn)	57% (active)	8%	-2	95% (active)	inactive	inactive	inactive	inactive
